Measurements reported in the supplement of paper PMC6411743.
± gives the standard deviation of the averaged measurements. Of roughly 6,200 targets only a part is listed; those with the largest changes were picked by preference.

Compound: Nc1ncnc2c1ncn2[C@@H]1O[C@H](COP(=O)(O)OP(=O)(O)NP(=O)(O)O)[C@@H](O)[C@H]1O [adenylyl imidodiphosphate]
Experiment: NP40-soluble protein abundance relative to vehicle (solubility fold change) (ratio); higher = more soluble protein in presence of AMP-PNP
Method in brief: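 Eight concentrations, 0.1 to 10 mM, were tested on Jurkat crude lysate for 10 min at room temperature and then 3 min at 37 °C, in three independent experiments. The lysate was solubilised with 0.8% NP40 and benzonase, ultracentrifuged, and the supernatant TMT-labelled for LC-MS/MS. Each value is the fold change against the detergent-processed vehicle in its own replicate, from vsn-normalised intensities.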

UniProt O75879, sequence (O75879 whole entry, one chain of several): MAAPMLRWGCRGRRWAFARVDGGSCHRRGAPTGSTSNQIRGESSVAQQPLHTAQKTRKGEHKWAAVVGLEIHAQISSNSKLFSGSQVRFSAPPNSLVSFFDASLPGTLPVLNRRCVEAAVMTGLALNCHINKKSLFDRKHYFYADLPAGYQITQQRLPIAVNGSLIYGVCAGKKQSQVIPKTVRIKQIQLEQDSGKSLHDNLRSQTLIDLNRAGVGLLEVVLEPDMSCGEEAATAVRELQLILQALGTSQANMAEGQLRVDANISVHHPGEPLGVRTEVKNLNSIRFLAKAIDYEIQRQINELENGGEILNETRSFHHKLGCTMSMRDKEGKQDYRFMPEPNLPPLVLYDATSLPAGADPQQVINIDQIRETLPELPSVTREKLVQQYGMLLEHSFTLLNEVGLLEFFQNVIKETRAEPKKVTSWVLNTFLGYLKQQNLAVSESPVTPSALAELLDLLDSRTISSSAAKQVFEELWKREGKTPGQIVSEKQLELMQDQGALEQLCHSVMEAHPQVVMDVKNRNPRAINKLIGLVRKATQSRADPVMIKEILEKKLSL
UniProt Q9H7P6, sequence (Q9H7P6 whole entry, one chain of several): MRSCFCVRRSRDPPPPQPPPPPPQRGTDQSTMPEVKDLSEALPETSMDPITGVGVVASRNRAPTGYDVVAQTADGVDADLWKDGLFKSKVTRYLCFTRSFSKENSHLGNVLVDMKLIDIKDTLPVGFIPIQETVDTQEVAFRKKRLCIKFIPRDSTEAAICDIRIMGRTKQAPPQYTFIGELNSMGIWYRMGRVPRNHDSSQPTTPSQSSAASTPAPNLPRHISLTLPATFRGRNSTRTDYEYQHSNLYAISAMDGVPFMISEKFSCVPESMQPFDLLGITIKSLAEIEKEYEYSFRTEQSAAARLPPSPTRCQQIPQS
UniProt O60832, sequence (O60832 whole entry): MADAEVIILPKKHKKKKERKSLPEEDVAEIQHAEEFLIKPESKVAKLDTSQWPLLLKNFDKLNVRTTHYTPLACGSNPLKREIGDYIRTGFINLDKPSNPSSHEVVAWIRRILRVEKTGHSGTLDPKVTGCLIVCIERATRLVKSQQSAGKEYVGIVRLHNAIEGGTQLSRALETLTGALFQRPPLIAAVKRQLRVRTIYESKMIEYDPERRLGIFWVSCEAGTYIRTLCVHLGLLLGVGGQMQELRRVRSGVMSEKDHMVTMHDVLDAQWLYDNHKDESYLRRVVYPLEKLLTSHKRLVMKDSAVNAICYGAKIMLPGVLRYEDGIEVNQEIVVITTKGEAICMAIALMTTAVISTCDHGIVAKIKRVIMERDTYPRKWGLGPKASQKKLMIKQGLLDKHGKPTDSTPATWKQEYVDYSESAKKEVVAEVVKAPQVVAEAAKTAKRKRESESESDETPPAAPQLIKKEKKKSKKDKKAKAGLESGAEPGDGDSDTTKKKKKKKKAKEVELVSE
UniProt O43633, sequence (O43633 whole entry): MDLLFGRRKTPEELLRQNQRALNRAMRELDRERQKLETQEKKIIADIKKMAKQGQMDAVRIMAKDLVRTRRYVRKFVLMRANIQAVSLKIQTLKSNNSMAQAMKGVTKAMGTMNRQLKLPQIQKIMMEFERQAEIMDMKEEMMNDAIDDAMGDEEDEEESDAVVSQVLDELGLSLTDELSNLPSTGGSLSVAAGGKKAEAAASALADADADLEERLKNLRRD
UniProt O00567, sequence (O00567 whole entry): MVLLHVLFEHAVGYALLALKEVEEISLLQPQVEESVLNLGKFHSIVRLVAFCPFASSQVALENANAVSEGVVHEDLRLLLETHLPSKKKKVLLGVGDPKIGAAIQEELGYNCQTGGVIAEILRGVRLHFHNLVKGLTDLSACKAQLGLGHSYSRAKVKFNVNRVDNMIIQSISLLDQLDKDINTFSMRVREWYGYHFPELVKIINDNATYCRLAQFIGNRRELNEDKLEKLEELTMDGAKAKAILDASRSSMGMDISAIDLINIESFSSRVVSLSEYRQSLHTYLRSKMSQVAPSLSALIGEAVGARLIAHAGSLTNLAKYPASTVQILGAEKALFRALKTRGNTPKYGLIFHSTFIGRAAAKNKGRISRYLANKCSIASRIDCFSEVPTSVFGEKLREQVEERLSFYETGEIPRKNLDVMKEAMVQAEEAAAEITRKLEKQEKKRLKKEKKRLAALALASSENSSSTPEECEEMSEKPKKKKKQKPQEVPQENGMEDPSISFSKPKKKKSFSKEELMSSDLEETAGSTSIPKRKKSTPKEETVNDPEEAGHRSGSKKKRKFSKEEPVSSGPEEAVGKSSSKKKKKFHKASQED
UniProt Q13557, sequence (Q13557 whole entry, one chain of several): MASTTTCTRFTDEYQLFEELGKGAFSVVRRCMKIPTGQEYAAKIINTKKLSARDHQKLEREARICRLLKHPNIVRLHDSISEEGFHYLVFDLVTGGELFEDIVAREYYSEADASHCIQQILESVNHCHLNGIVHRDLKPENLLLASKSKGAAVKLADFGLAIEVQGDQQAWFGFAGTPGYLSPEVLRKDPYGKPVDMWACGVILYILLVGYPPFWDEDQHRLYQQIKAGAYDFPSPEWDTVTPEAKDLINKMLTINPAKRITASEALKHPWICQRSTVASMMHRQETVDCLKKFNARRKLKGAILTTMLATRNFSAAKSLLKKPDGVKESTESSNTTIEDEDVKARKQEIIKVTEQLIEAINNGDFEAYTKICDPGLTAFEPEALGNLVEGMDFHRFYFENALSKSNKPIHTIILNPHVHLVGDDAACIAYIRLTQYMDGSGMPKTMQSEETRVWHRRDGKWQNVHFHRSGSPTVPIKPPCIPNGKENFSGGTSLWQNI
UniProt O14646, sequence (O14646 whole entry): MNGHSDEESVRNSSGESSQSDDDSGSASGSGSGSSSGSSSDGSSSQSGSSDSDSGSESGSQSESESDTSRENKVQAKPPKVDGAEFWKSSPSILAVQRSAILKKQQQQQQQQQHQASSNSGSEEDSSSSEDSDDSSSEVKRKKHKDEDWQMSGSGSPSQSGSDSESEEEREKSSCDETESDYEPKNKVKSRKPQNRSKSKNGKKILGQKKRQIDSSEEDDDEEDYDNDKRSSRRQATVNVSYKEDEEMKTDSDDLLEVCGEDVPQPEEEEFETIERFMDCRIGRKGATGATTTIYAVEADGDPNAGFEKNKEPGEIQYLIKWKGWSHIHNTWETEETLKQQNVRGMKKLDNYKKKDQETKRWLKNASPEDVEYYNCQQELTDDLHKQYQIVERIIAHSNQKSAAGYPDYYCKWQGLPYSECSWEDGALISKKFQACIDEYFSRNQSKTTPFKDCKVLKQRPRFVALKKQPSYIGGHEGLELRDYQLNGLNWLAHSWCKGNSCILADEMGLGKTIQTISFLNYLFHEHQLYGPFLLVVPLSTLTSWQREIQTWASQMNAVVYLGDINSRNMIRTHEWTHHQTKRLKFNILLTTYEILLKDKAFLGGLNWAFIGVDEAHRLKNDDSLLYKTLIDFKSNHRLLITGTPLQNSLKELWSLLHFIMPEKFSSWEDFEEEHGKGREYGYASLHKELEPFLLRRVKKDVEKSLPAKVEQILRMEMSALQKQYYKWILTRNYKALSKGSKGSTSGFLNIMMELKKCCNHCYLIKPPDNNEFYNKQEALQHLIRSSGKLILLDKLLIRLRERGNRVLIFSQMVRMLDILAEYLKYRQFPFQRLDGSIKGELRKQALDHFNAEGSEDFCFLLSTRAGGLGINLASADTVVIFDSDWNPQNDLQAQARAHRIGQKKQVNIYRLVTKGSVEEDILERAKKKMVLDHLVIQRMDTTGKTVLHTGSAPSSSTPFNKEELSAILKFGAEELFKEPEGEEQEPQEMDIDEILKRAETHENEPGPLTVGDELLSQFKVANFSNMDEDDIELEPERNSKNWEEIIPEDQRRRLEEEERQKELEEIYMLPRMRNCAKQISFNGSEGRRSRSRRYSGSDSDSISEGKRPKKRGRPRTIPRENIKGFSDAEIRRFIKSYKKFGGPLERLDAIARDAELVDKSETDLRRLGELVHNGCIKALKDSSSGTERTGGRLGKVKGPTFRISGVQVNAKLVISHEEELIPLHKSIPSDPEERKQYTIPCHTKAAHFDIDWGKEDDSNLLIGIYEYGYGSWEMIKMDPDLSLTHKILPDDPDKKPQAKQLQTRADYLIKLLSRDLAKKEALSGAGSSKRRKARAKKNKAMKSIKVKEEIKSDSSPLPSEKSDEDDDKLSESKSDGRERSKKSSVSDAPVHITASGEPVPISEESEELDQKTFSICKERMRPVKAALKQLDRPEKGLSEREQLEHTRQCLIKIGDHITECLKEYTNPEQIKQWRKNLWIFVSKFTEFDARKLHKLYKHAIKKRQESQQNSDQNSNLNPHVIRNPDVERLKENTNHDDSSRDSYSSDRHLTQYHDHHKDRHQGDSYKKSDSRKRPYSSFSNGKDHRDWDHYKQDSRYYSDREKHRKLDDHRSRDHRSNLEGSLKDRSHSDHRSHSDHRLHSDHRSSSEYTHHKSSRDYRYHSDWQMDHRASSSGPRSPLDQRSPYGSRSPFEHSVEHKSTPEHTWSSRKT
UniProt Q13227, sequence (Q13227 whole entry, one chain of several): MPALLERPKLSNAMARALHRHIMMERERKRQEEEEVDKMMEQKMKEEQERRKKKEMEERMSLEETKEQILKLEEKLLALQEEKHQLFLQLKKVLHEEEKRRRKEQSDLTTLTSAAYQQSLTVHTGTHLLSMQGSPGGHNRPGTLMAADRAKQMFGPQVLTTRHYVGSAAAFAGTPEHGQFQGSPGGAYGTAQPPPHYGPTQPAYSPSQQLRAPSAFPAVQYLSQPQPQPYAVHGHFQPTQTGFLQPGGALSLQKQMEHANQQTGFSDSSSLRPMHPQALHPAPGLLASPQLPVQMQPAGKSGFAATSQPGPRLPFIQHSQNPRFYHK
UniProt Q96C01, sequence (Q96C01 whole entry, one chain of several): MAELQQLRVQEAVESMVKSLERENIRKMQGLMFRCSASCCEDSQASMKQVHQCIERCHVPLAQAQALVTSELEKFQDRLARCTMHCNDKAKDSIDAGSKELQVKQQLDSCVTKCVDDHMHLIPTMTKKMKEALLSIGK

Target	NP40-soluble protein abundance (concentration: 1mM)	NP40-soluble protein abundance (concentration: 2mM)	NP40-soluble protein abundance (concentration: 4mM)	NP40-soluble protein abundance (concentration: 6mM)	NP40-soluble protein abundance (concentration: 8mM)	NP40-soluble protein abundance (concentration: 10mM)
D6RCD0|Q8NBQ5 (UniProt Q8NBQ5)	0.995 ± 0.031	0.9738 ± 0.0077	1.01 ± 0.047	1.06 ± 0.079	1.04 ± 0.056	1.04 ± 0.064
I3L4X7|Q13227|Q13227-2 (UniProt Q13227)	0.982 ± 0.029	1.03 ± 0.059	1.02 ± 0.064	1.08 ± 0.067	1.05 ± 0.019	1.1 ± 0.019
E9PBG7|E9PF82|Q13557|Q13557-10|Q13557-11|Q13557-12|Q13557-3|Q13557-4|Q13557-5|Q13557-6|Q13557-8|Q13557-9 (UniProt Q13557)	0.94 ± 0.026	0.989 ± 0.049	0.903 ± 0.017	0.89 ± 0.054	0.878 ± 0.022	0.88 ± 0.027
N4BP1 (UniProt O75113)	1.01 ± 0.014	1.02 ± 0.039	1.02 ± 0.032	0.979 ± 0.027	0.96 ± 0.012	0.954 ± 0.028
J3KPP4|O95232 (UniProt O95232)	1.02 ± 0.036	1.06 ± 0.058	1.06 ± 0.019	1.22 ± 0.015	1.3 ± 0.039	1.51 ± 0.049
D6REA0|O75879 (UniProt O75879)	0.962 ± 0.026	0.9665 ± 0.0091	0.968 ± 0.036	1.03 ± 0.028	0.986 ± 0.038	1.003 ± 0.0032
H0YLE6|Q9NWH9 (UniProt Q9NWH9)	1.05 ± 0.044	1.11 ± 0.083	1.08 ± 0.039	1.12 ± 0.092	1.11 ± 0.094	1.17 ± 0.094
UniProt O60508|Q5SRN1	1.03 ± 0.018	1.07 ± 0.029	1.06 ± 0.026	1.09 ± 0.059	1.08 ± 0.044	1.13 ± 0.056
B8ZZS2|Q13506|Q13506-2 (UniProt Q13506)	0.9966 ± 0.0056	1.02 ± 0.019	0.9788 ± 0.0084	1.024 ± 0.0073	1.01 ± 0.029	1.008 ± 0.0093
F8W922|Q9H7P6|Q9H7P6-2 (UniProt Q9H7P6)	1.01 ± 0.013	0.98 ± 0.022	0.989 ± 0.02	1.02 ± 0.032	1.02 ± 0.016	1.02 ± 0.013
FAM20B (UniProt O75063)	0.973 ± 0.02	0.993 ± 0.022	0.978 ± 0.024	0.99 ± 0.024	0.963 ± 0.016	1 ± 0.042
A0A0B4J2E5|Q15269 (UniProt Q15269)	1.05 ± 0.019	1.04 ± 0.098	1.23 ± 0.043	1.38 ± 0.036	1.56 ± 0.074	1.52 ± 0.095
CHMP2A (UniProt O43633)	0.949 ± 0.013	1.02 ± 0.094	0.936 ± 0.021	0.966 ± 0.043	0.971 ± 0.031	0.915 ± 0.078
E9PLT2|P17480|P17480-2 (UniProt P17480)	1.08 ± 0.032	1.23 ± 0.06	1.32 ± 0.055	1.47 ± 0.026	1.56 ± 0.027	1.73 ± 0.044
E7EUU4|E7EX73|E9PGM1|Q04637-8|Q04637-4 (UniProt Q04637)	1.06 ± 0.036	1.12 ± 0.039	1.12 ± 0.045	1.14 ± 0.063	1.15 ± 0.039	1.17 ± 0.056
E7EQY1|Q96C01 (UniProt Q96C01)	1.01 ± 0.036	1.11 ± 0.07	0.988 ± 0.082	0.991 ± 0.062	0.958 ± 0.062	0.968 ± 0.11
J3KNV1|O60281 (UniProt O60281)	1.02 ± 0.034	1.08 ± 0.024	1.016 ± 0.0028	0.966 ± 0.034	0.968 ± 0.02	0.985 ± 0.041
PSMD3 (UniProt O43242)	0.909 ± 0.031	0.865 ± 0.055	0.885 ± 0.091	0.906 ± 0.087	0.933 ± 0.11	0.915 ± 0.14
F6TLX2|Q9HC38-2 (UniProt Q9HC38)	1.01 ± 0.02	1.01 ± 0.014	0.981 ± 0.03	0.958 ± 0.035	0.938 ± 0.034	0.95 ± 0.047
K7EKM7 (UniProt O75264)	1 ± 0.035	0.988 ± 0.015	1 ± 0.038	0.971 ± 0.032	0.9753 ± 0.0085	1.01 ± 0.014
F5H0R1|Q9H6E5 (UniProt Q9H6E5)	0.994 ± 0.023	1.01 ± 0.039	1.02 ± 0.016	0.973 ± 0.032	0.983 ± 0.024	0.978 ± 0.025
A0A0A0MQS2|F5H0Q6 (UniProt Q8N2M8)	1.06 ± 0.049	1.13 ± 0.083	1.04 ± 0.064	1.06 ± 0.1	1.04 ± 0.043	1.06 ± 0.015
CCNT1 (UniProt O60563)	1.1 ± 0.051	1.19 ± 0.074	1.21 ± 0.064	1.25 ± 0.12	1.31 ± 0.11	1.4 ± 0.14
F8VX04|Q9H2H9 (UniProt Q9H2H9)	1.14 ± 0.1	1.36 ± 0.19	1.1 ± 0.051	1.06 ± 0.094	1.01 ± 0.087	1.13 ± 0.19
KPNA4 (UniProt O00629)	1.07 ± 0.029	1.074 ± 0.0097	1.07 ± 0.016	1.03 ± 0.047	1.05 ± 0.051	1.05 ± 0.037
UniProt O00567	1.08 ± 0.026	1.08 ± 0.024	1.16 ± 0.026	1.25 ± 0.056	1.37 ± 0.087	1.53 ± 0.12
DKC1 (UniProt O60832)	1.049 ± 0.0097	1.1 ± 0.057	1.13 ± 0.028	1.21 ± 0.051	1.29 ± 0.046	1.36 ± 0.083
H7C5I3|J3KR55|P35236|P35236-2|P35236-3 (UniProt P35236)	0.978 ± 0.0098	1.01 ± 0.021	0.994 ± 0.037	0.978 ± 0.011	0.959 ± 0.018	0.982 ± 0.033
UniProt O14646|O14646-2	1.07 ± 0.052	1.15 ± 0.023	1.23 ± 0.077	1.33 ± 0.14	1.41 ± 0.11	1.49 ± 0.15
C9JIF9|P13798 (UniProt P13798)	0.953 ± 0.027	0.88 ± 0.061	0.915 ± 0.0095	0.903 ± 0.014	0.909 ± 0.022	0.871 ± 0.04
